Compound activity deposited in PubChem by Broad Institute.
C diff growth = blocks growth of Clostridium difficile; Clostridium difficile clinical isolate growth, OD600, 24 h; active compounds read low; growth activity, negative = inhibition, % at 16 µg/mL (by protocol); 86,000 compounds, 0.25% hits;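 active means mean growth activity at or below -80% and every replicate also at or below -80%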
Pf Dd2 growth = P. falciparum Dd2 growth inhibition; 94,000 compounds, 2.3% hits; activity change, % at 10 µM; SYBR Green, 72 h; active compounds read low; AID 1159554; in the data active means activity change below about -80%
Hits are given with their value; ! = not confirmed by another sample. Rows were chosen to be rich in hits. Some 2.4% of all compounds tested hit in one or more screens of this group.

Results for COc1ccc(S(=O)(=O)Nc2cccc3c2O[C@H](CN(C)C)[C@H](C)CN([C@@H](C)CO)C3=O)cc1 ?
C diff growth: inactive; Pf Dd2 growth: inactive

Results for C[C@@H]1CN([C@@H](C)CO)C(=O)c2cc(NC(=O)Cc3ccccc3)ccc2O[C@H]1CN(C)Cc1ccc(C(=O)O)cc1 ?
C diff growth: inactive; Pf Dd2 growth: inactive

How did C[C@@H]1CN([C@@H](C)CO)C(=O)c2c(c3ccccc3n2C)-c2ccccc2CO[C@@H]1CN(C)Cc1ccc(F)cc1 do in these assays?
C diff growth: inactive; Pf Dd2 growth: inactive

What do the screens show for `C[C@H](CO)N1C[C@H](C)[C@@H](CN(C)Cc2ccc3c(c2)OCO3)Oc2c(NC(=O)CCCCCC(=O)Nc3ccccc3N)cccc2C1=O`?
C diff growth: inactive; Pf Dd2 growth: -85

How did CO[C@H]1CN(C)C(=O)c2cc(NC(=O)c3nc4ccccc4s3)ccc2OC[C@@H](C)NC[C@@H]1C do in these assays?
Pf Dd2 growth: -87.1

How did C[C@@H]1CN([C@@H](C)CO)C(=O)c2cc(NC(=O)Nc3ccc(C(F)(F)F)cc3)ccc2O[C@@H](C)CCCCO[C@@H]1CN(C)S(=O)(=O)c1cccs1 do in these assays?
C diff growth: inactive; Pf Dd2 growth: inactive

What do the screens show for `COc1ccc(CN(C)C[C@@H]2Oc3ccc(NC(=O)Nc4ccc(OC)cc4)cc3CC(=O)N([C@@H](C)CO)C[C@@H]2C)cc1`?
C diff growth: inactive; Pf Dd2 growth: inactive

How did C[C@H]1CN([C@@H](C)CO)C(=O)c2cccc(NC(=O)CCCCCC(=O)Nc3ccccc3N)c2O[C@@H]1CN(C)C(=O)Nc1ccc(C(F)(F)F)cc1 do in these assays?
C diff growth: inactive; Pf Dd2 growth: -82

Results for C[C@@H]1CCCCO[C@H](CN(C)Cc2ccc3c(c2)OCO3)[C@@H](C)CN([C@@H](C)CO)C(=O)c2cc(NC(=O)Nc3ccc(C(F)(F)F)cc3)ccc2O1 ?
C diff growth: -100; Pf Dd2 growth: inactive

How did CCCC#Cc1ccc2c(c1)O[C@H](CN(C)C(=O)CN(C)C)[C@H](C)CN([C@@H](C)CO)S2(=O)=O do in these assays?
Pf Dd2 growth: inactive

Results for CCCNC(=O)c1cc2c(c(-c3cccc(-c4cc5ccccc5o4)c3)n1)[C@H](CCO)N(C(=O)NC(C)C)C2 ?
C diff growth: inactive; Pf Dd2 growth: -93

Results for COCC(=O)N1CC2(CCN(S(C)(=O)=O)CC2)c2c(n(C)c3cc(OC)ccc23)[C@H]1CO ?
C diff growth: inactive; Pf Dd2 growth: inactive

Results for CN1CCN(C(=O)C[C@@H]2CC[C@H]3[C@@H](COc4ccc(NC(=O)C5CC5)cc4C(=O)N3C)O2)CC1 ?
C diff growth: inactive; Pf Dd2 growth: inactive

How did COc1ccc2c3c(n(C)c2c1)[C@H](CO)N(C(=O)Nc1ccc(F)cc1)CC31CCN(S(=O)(=O)c2cccs2)CC1 do in these assays?
C diff growth: inactive; Pf Dd2 growth: -86

How did COc1ccc2c3c([nH]c2c1)[C@@H](CO)N(Cc1ccccc1OC)CC31CCN(C(C)=O)CC1 do in these assays?
Pf Dd2 growth: inactive

Results for COc1cc(CN2C[C@@H]3N[C@H](C2)C3c2ccc(-c3cccc(OC)c3)cc2)cc(OC)c1 (some centres not stated) ?
C diff growth: inactive; Pf Dd2 growth: inactive

How did C[C@@H]1CCCCO[C@H](CN(C)Cc2ccc3c(c2)OCO3)[C@H](C)CN([C@@H](C)CO)C(=O)c2cc(NC(=O)Nc3ccc(C(F)(F)F)cc3)ccc2O1 do in these assays?
C diff growth: inactive; Pf Dd2 growth: -86

What do the screens show for `COc1ccc2c3c(n(C)c2c1)[C@H](CO)N(C(=O)Nc1ccc(F)cc1)CC31CN(C)C1`?
C diff growth: inactive; Pf Dd2 growth: inactive

How did CC(C)(C)[S@@](=O)N1Cc2cc(C(=O)NCc3ccncc3)nc(-c3cccc(-c4ccncc4)c3)c2[C@H]1CCO do in these assays?
Pf Dd2 growth: inactive

How did COc1ccc(S(=O)(=O)N(C)C[C@H]2Oc3c(NC(=O)Nc4cccc5ccccc45)cccc3C(=O)N([C@@H](C)CO)C[C@@H]2C)cc1 do in these assays?
C diff growth: inactive; Pf Dd2 growth: inactive

What do the screens show for `C[C@@H]1CN([C@H](C)CO)C(=O)c2cc(C3=CCCC3)cnc2O[C@H]1CN(C)Cc1cccnc1`?
C diff growth: inactive; Pf Dd2 growth: inactive

Results for Cc1ccc(S(=O)(=O)Nc2ccc3c(c2)CC(=O)N([C@H](C)CO)C[C@H](C)[C@H](CN(C)Cc2ccc(C(=O)O)cc2)O3)cc1 ?
Pf Dd2 growth: inactive

Results for O=C(C[C@@H]1C[C@@H]2c3cc(NC(=O)Cc4ccncc4)ccc3O[C@@H]2[C@@H](CO)O1)NCC1CC1 ?
C diff growth: inactive; Pf Dd2 growth: inactive

How did CCCC(=O)N1CCC2(CC1)CN(Cc1nccs1)[C@H](CO)c1[nH]c3cc(OC)ccc3c12 do in these assays?
C diff growth: inactive; Pf Dd2 growth: inactive

Results for CO[C@H]1CN(C)C(=O)c2cc(NS(=O)(=O)c3ccccc3)ccc2OC[C@H](C)N(Cc2nccs2)C[C@@H]1C ?
Pf Dd2 growth: inactive

Results for C[C@@H]1CCCCO[C@H](CN(C)S(=O)(=O)c2cccs2)[C@H](C)CN([C@H](C)CO)C(=O)c2cc(NC(=O)Nc3ccc(F)cc3)ccc2O1 ?
C diff growth: inactive; Pf Dd2 growth: -85

Results for C[C@@H]1CN([C@H](C)CO)S(=O)(=O)c2ccc(/C=C/c3ccccc3)cc2O[C@H]1CN(C)C(=O)Nc1ccc(F)cc1 ?
C diff growth: inactive; Pf Dd2 growth: -82

How did C[C@H]1CN([C@@H](C)CO)C(=O)c2cccc(NC(=O)NC3CCCCC3)c2O[C@H]1CN(C)C(=O)Nc1cccc2ccccc12 do in these assays?
C diff growth: inactive; Pf Dd2 growth: inactive

How did C[C@H]1CN([C@@H](C)CO)C(=O)c2cccc(NC(=O)CCCCCC(=O)Nc3ccccc3N)c2O[C@@H]1CN(C)C(=O)Nc1ccc(F)cc1 do in these assays?
C diff growth: inactive; Pf Dd2 growth: inactive

Results for Cc1cccc(-c2ccc([C@@H]3[C@@H](CO)N4C(=O)CN(C(=O)NC5CCCCC5)C[C@@H]34)cc2)c1 ?
C diff growth: inactive; Pf Dd2 growth: inactive

How did Cc1ccc(S(=O)(=O)Nc2ccc3c(c2)C(=O)N([C@H](C)CO)C[C@@H](C)[C@@H](CN(C)S(=O)(=O)c2ccc(C)cc2)OCCCC[C@H](C)O3)cc1 do in these assays?
Pf Dd2 growth: -84

How did CN(C)CCCNC(=O)C[C@H]1CC[C@H]2[C@@H](COC[C@@H](O)CN2CC2CCCC2)O1 do in these assays?
C diff growth: inactive

How did COc1ccc2c3c([nH]c2c1)[C@H](CO)N(Cc1ccccc1F)CC31CN(C(=O)C2CCOCC2)C1 do in these assays?
C diff growth: inactive; Pf Dd2 growth: inactive

How did C[C@@H]1CN([C@@H](C)CO)C(=O)c2c(c3ccccc3n2C)-c2ccccc2CO[C@H]1CN(C)Cc1ccc(Oc2ccccc2)cc1 do in these assays?
C diff growth: inactive; Pf Dd2 growth: inactive

How did O=C(c1cccc(F)c1)N1CC(=O)N2[C@H](C1)[C@@H](c1ccc(-c3cccnc3)cc1)[C@@H]2CO do in these assays?
C diff growth: inactive; Pf Dd2 growth: -87.6
